Screening results (PubChem BioAssay)
PNC inhibitor – High Content Assay for Compounds that inhibit the Assembly of the Perinucleolar Compartment | 140,000 tested, 3.1% active | PC3M PTB-GFP, PNC prevalence imaging, 16 h; stronger effect = lower value | activity change (PNC), negative = inhibition, % at 10 µM;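 active = readout at or below -70, meaning at least 70% loss of cells showing the perinucleolar compartment, a nuclear body marking cancer cells; inconclusive = readout between -30 and a set limit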;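 also: plate controls were DMSO wells for no effect and camptothecin positive control wells for full effect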
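PC3M cells stably expressing PTB-GFP, 750–1000 cells/well, treated 16 h at 37 °C with compound (23 nl of library stock), in duplicate. After paraformaldehyde fixation and Hoechst stain, imaged at 20x; PNC prevalence scored by image analysis.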
NPSR antag – qHTS Assay for Antagonists of the Neuropeptide S Receptor: cAMP Signal Transduction; AID 1461, 2008; Q6W5P4; 220,000 tested, 1% active; CHO-NPSR cells, cAMP TR-FRET, antagonist mode; Potency, µM (series often up to 38.3 µM), for the others: at the highest dose activity change, negative = inhibition, actives largely listed as inhibitors; also: potency is read from the fitted curve at half-maximal effect; nearly all actives have a fitted effect of over 50% in size
Target sequence (Q6W5P4 whole entry, looked up): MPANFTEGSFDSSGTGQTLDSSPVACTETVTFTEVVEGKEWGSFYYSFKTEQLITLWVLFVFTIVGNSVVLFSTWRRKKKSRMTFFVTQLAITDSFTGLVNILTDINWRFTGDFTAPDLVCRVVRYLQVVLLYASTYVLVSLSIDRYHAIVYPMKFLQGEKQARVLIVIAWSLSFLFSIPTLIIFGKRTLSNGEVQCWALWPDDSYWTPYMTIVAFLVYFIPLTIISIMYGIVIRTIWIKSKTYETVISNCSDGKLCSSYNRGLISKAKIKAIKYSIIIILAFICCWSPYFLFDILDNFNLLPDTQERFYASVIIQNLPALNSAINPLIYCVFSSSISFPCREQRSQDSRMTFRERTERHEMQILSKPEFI
HPGD block – qHTS Assay for Inhibitors of HPGD (15-Hydroxyprostaglandin Dehydrogenase). Potency, µM, for the others: at the highest dose activity change, negative = inhibition, usual class: inhibitors. 150,000 tested, 4.3% active. purified HPGD, NADH fluorescence kinetic, PGE2 substrate; active = well fitted inhibition curve with a large enough effect, not every such curve was filed as active; inconclusive = small, poorly fitted or top-dose-only effect, or another doubt; inactive = no such curve, though single readings can be large or run the other way; also: potency is read from the fitted curve at half-maximal effect
Target sequence (P15428 whole entry, looked up): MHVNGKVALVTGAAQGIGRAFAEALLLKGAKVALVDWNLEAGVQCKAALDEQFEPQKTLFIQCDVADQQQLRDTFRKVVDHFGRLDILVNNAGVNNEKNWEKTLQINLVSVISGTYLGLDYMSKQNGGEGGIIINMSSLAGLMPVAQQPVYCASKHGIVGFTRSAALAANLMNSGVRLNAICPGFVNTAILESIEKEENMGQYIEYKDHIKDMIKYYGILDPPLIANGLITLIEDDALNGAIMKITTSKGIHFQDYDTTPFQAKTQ
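NADH formation kinetics: reaction with 30 uM PGE2 and 1 mM NAD+ (final), 20 nM enzyme, Tris-HCl pH 8 with Tween 20, after 15 min compound preincubation at room temperature. Fluorescence change, last versus first of five reads.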
IMPase Li cell – qHTS Assay for Identifying the Cell-Membrane Permeable IMPase Inhibitors: Potentiation with Lithium; CHO-M1 cells, IP1 TR-FRET (IP-One), carbachol + lithium; Potency, µM (top dose mostly 59.4 µM), for inactives: at the highest dose activity, negative = IMPase inhibition, most hits filed as inhibitors; 210,000 tested, 0.35% active;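 also: IP1 builds up when IMPase is blocked and the TR-FRET signal falls; potency is read from the fitted curve at half-maximal effect; plate controls were basal vehicle for no effect and high inhibitor control for full effect; nearly all actives have a fitted effect of over 50% in size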
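Steps: plate 2000 CHO-M1 cells per well and culture 16–30 h; add compound and lithium; incubate 30 min, 37C; add d2-IP1 tracer and Eu cryptate anti-IP1 antibody in lysis buffer; read after 10 min at room temperature.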
IMPase cell inh – qHTS Assay for Identifying the Cell-Membrane Permeable IMPase Inhibitors; Inositol monophosphatase 1 (Rattus norvegicus), P97697; CHO-M1 cells, IP1 accumulation, HTRF TR-FRET ratio; inhibition (IP1 accumulation), % at 46.1 µM; 120,000 tested, under 10 active; active = well fitted curve in the direction sought with a large enough effect in the signal ratio, not every such curve was filed as active; inconclusive = small, poorly fitted or top-dose-only effect, or a change in a side signal; inactive = no such curve, though single readings can be large or run the other way; the % refers to the signal ratio;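 also: cells stimulated with carbachol in lithium chloride buffer; plate controls were DMSO basal wells for no effect and reference inhibitor wells for full effect; higher means more IMPase inhibition seen as more IP1 and lower FRET ratio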
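The IP-One HTRF competitive assay in carbachol-stimulated CHO-M1 cells quantifies cellular IP1. Compounds spanned up to 46 uM final, and activity is expressed as AC50 from concentration-response fits of the ratio and donor data.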
ALDH1A1 block – qHTS Assay for Inhibitors of Aldehyde Dehydrogenase 1 (ALDH1A1); Potency, µM (top dose mostly 75.3 µM), inactives show at the highest dose activity, negative = inhibition, hits mostly inhibitors; Purified ALDH1A1, NADH fluorescence, propionaldehyde substrate; AID 1030, 2008; 220,000 tested, 7.3% active; Aldehyde dehydrogenase 1A1 (Homo sapiens), P00352; active = well fitted inhibition curve with a large enough effect, not every such curve was filed as active; inconclusive = small, poorly fitted or top-dose-only effect, or another doubt; inactive = no such curve, though single readings can be large or run the other way;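 also: potency is read from the fitted curve at half-maximal effect; plate controls were no enzyme wells and a reference inhibitor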
* = called active by the depositor; ? = inconclusive; . = no result shown; [ ] = remark or other dose. Compounds with a hit are over-represented: about 11% of the library has one in this group of screens. Unless noted, calls follow the shape of the dose curve; as a rule, active = well fitted curve in the direction sought with a large enough effect; inconclusive = small, poorly fitted or top-dose-only effect, or another doubt; inactive = no such curve, though single readings can be large; an effect the other way counts as inactive or inconclusive. Unless noted, % is scaled to controls: 0 for no effect and ±100 for the full control effect.

SMILES	PNC inhibitor	NPSR antag	HPGD block	IMPase Li cell	IMPase cell inh	ALDH1A1 block
Cc1cc(S(=O)(=O)N2CCC(N3CCCCC3)CC2)ccc1-n1cnnn1	-29.7	14.4%	-12.1%	-0.4%	.	0.0282µM*
Cc1ccc(C(=O)NC2CC(C)(C)NC(C)(C)C2)cc1C	17.2	3.5%[46.1 µM]	-9.1%	-7.0%[38.3 µM]	3.2	12.0%
CCCC[C@@H]1C[C@H]1[C@@H](NP(=O)(c1ccccc1)c1ccccc1)c1ccccc1OC	.	.	-12.8%	24.3%	.	7.5%
Cc1[nH]c(=S)c(C#N)c(C)c1Cc1ccccc1	.	1.1%	.	.	.	.
Cc1ccc(N=C2NC(=O)C(CC(=O)O)S2)cc1 (stereo not drawn)	-6.5	-3.8%[46.1 µM]	.	.	?	-5.6%
Cc1[nH]c(=O)[nH]c(=O)c1S(=O)(=O)N1CCCC(C(=O)N2CCN(c3ccccc3Cl)CC2)C1 (stereo not drawn)	-17.3	-7.1%[46.1 µM]	-25.4%	27.3%[38.3 µM]	0.3	2.9%
COc1ccc2sc(SCCCS(=O)(=O)O)[n+](CCCS(=O)(=O)[O-])c2c1	-3.9	26.4%	?	-1.4%	-10.7	0.5%
O=C(N/N=C/c1cc2c(cc1[N+](=O)[O-])OCO2)c1cccnc1	.	-34.0%	.	.	.	.
Cc1ccc(C2C(C(=O)O)c3ccccc3C(=O)N2C)o1 (stereo not drawn)	45.8	-9.0%[46.1 µM]	-9.4%	10.0%[38.3 µM]	-3.7	4.0%
Cc1cc(=O)[nH]c(SCC(=O)Nc2ccc(C(=O)O)cc2)n1	15.7	-6.3%[46.1 µM]	22.4µM*	-13.7%[38.3 µM]	4.3	?
CCSc1cc(C2C(C#N)=C(N)OC(C)=C2C(=O)OC)c(C)o1 (stereo not drawn)	28.0	-15.7%[46.1 µM]	-25.6%	14.0%[38.3 µM]	6.8	20µM*
Cc1ccc(C(C)C)c(OCc2ccc(C(=O)N/N=C/c3cccc(O)c3O)cc2)c1	0.5	10µM*	-21.8%	16.2%	.	3.3%
CN(c1ncc(C(F)(F)F)cc1Cl)n1cc(C(N)=O)c2ccccc2c1=O	-9.2	-8.7%[46.1 µM]	-5.4%	3.0%[38.3 µM]	0.3	25.1µM*
COc1cc(C2C3C(C)N(C)C(=O)N(C)C3N(C)C(=O)N2C)ccc1O (stereo not drawn)	-100.0*	-4.5%[46.1 µM]	-11.5%	-15.8%[38.3 µM]	2.6	11.1%
COc1cccc(/C=N/NC(=O)c2cc3cc([N+](=O)[O-])ccc3s2)c1O	?	?	28.2µM*	-4.6%	.	18.6%
O=C(COC(=O)CCCN1C(=O)c2cccc3cccc(c23)C1=O)Nc1cccc(C(F)(F)F)c1	-106.0*	-6.2%	?	3.6%	.	?
N=C(N)N1CCc2ccccc21	.	9.4%	.	.	.	.
C[C@@H](C(=O)O)c1ccc(C(=O)c2ccccc2)s1	.	.	14.1µM*	3.3%	-6.5[20.6 µM]	-15.6%[20.9 µM]
COc1cc2c3c(c1)C(C)=CC(C)(C)N3C(=O)C2=O	.	49.3%	.	12.5%	.	3.55µM*
CCOc1ccc(/C=C/[N+](=O)[O-])c2ccccc12	16.4	10µM*	11.2µM*	19.1%[38.3 µM]	13.2	28.2µM*
CC(C)(C)C(=O)Nc1nc(=S)ss1	29.2	-11.4%[46.1 µM]	31.6µM*	21.3%[38.3 µM]	1.6	5.62µM*
CC1CC(=O)N(CC(=O)N2CCCC2)c2ccccc2S1 (stereo not drawn)	-22.0	-1.9%[46.1 µM]	-5.6%	13.3%[38.3 µM]	5.4	2.9%
O=C(CN1CCN(Cc2ccccc2)CC1)N=Nc1c(O)[nH]c2ccccc12	-14.4	-9.1%	-4.9%	4.5%	.	10.9%
COc1ccc(-c2nnnn2CCc2ccccc2)cc1	?	14.8%[46.1 µM]	-6.0%	38.3%[38.3 µM]	-3.5[1.84 µM]	1.2%
COc1ccc(NCc2ccc(OC)c(OC)c2)cc1	-11.5	5.8%[46.1 µM]	-11.7%	6.0%[38.3 µM]	8.2	28.2µM*
CCCC(=O)Nc1sc(C)c(C)c1C#N	.	8.7%	.	3.8%	.	?
Nc1ccc(O)c2c(=O)cc(-c3ccccc3Cl)oc12	?	-14.0%	-24.0%	-0.5%	.	7.3%
CCOc1cc(C(=O)Nc2c3c(nn2C(C)(C)C)CS(=O)C3)cc(OCC)c1OCC (stereo not drawn)	-23.8	-5.0%[46.1 µM]	2.6%	-1.1%	.	8.3%
